The source made the active and inactive calls. The calls were made as follows: active = hit-call score of the fitted dose curve at least 0.9, where 1 is the maximum; inactive = score below 0.9.

The record followed here is PubChem BioAssay (EPA / NIEHS).

Assay [1] can be described thus: ATG_CRE_CIS: Attagene CIS-FACTORIAL HepG2 Assay for human cAMP Responsive Element (CRE) binding protein 3 (AID 2282926). The conditions noted are these: HepG2 CRE cis-reporter, Attagene multiplexed mRNA; actives raise or lower the signal. The method, boiled down: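 Readout: fluorescently labelled reporter transcripts resolved by capillary electrophoresis after RT-PCR, taken 24 h post-dosing in transfected HepG2. Endogenous transcription factor activity drives each cis-element reporter; gain or loss of signal fitted relative to DMSO control.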

Assay [2] concerns the target CCAAT/enhancer-binding protein beta (Homo sapiens) (UniProt P17676). Put plainly: ATG_C_EBP_CIS: Attagene CIS-FACTORIAL HepG2 Assay for human CCAAT/Enhancer Binding Protein (C/EBP) beta (AID 2282927). To be noted: HepG2 Attagene cis-factorial transcription factor reporter; actives raise or lower the signal. The method, boiled down: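 RT-PCR/capillary electrophoresis fluorescence of reporter mRNA, 24 h post-dose, in HepG2 cells carrying transfected cis-promoter reporter units. Bidirectional curve fitting against DMSO baseline captures gain or loss of signal.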

Assay [3] in a line: ATG_CMV_CIS: Attagene CIS-FACTORIAL HepG2 Assay for human CMV (Internal Marker) (AID 2282928).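 Also: endpoint acts as a background internal control marker rather than a target.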 The conditions noted are these: HepG2 CMV promoter reporter, transcription factor profiling; actives raise or lower the signal. The method in brief:
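Bidirectional fits against DMSO are applied to reporter mRNA, read by RT-PCR with capillary electrophoresis, from HepG2 cells exposed 24 h. The endpoint serves as an internal CMV background marker within the cis-factorial reporter panel.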

A short description of assay [4]: ATG_DR4_LXR_CIS: Attagene CIS-FACTORIAL HepG2 Assay for human Liver X Receptor (LXR), DR4 submotif (AID 2282929). To be noted: HepG2 Attagene DR4 cis-reporter, mRNA transcription; actives raise or lower the signal. The method, boiled down:
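HepG2, transient MRTU transfection, cis-element (DR4) promoter; 24 h compound exposure; total RNA → oligo(dT) RT → PCR → 6-FAM primer extension → HpaI cut → CE. Gain/loss vs DMSO, bidirectional fit.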

The target of assay [5] is Aryl hydrocarbon receptor (Homo sapiens) (UniProt P35869). Nature of the assay: ATG_Ahr_CIS: Attagene CIS-FACTORIAL HepG2 Assay for human Aryl Hydrocarbon Receptor (Ahr) (AID 2282930). To be noted: HepG2 AhR cis-factorial reporter transcription; actives raise or lower the signal. The method in brief:
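HepG2 cells transiently transfected with cis-element-driven multiplexed reporter transcription units; endogenous transcription factor activity measured as reporter mRNA 24 h after dosing. RT-PCR, 6-FAM labelling, HpaI digestion, capillary electrophoresis; bidirectional fitting versus DMSO baseline.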

Assay [6] can be described thus: ATG_AP_1_CIS: Attagene CIS-FACTORIAL HepG2 Assay for human Activator Protein 1 (AP-1) (AID 2282931). The conditions noted are these: HepG2 Attagene cis-factorial AP-1 reporter mRNA; actives raise or lower the signal. The method in brief: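 Transient MRTU transfection of HepG2 → 24 h chemical treatment → RNA isolation, RT-PCR, 6-FAM labelling, HpaI digest → capillary electrophoresis. Fit: bidirectional, DMSO negative control.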

A short description of assay [7]: ATG_AP_2_CIS: Attagene CIS-FACTORIAL HepG2 Assay for human Activator Protein 2 (AP-2) (AID 2282932). To be noted: HepG2 AP-2 cis-reporter, Attagene transcription factor profiling; actives raise or lower the signal. The method in brief:
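Cells (HepG2) transfected with promoter-driven reporter constructs, treated 24 h. Total RNA reverse-transcribed, reporter cDNA PCR-amplified, FAM-labelled by primer extension, digested, resolved by capillary electrophoresis. Activity fitted both directions versus DMSO.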

The nature of assay [8]: ATG_BRE_CIS: Attagene CIS-FACTORIAL HepG2 Assay for human Bone Morphogenetic Protein (BMP) Response Element (BRE) (AID 2282933). The conditions noted are these: HepG2 BMP response element reporter, Attagene transcription factor profiling; actives raise or lower the signal. The method in brief:
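Fluorescence-labelled reporter cDNA fragments, separated by capillary electrophoresis, gave the signal for this component of a 52-readout multiplex. HepG2 cells were transfected, exposed to chemicals for 24 h, and compared with DMSO using bidirectional fitting.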

The target in assay [9] is Retinoic acid receptor alpha (Homo sapiens) (UniProt P10276). Put plainly: ATG_DR5_RAR_CIS: Attagene CIS-FACTORIAL HepG2 Assay for human Retinoic Acid Receptor Alpha (RARE), DR5 submotif (AID 2282934). The conditions noted are these: HepG2 Attagene cis-factorial RARE DR5 reporter, mRNA; actives raise or lower the signal. The method in brief:
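HepG2 cells transiently transfected with multiplexed reporter units under cis (DR5 RARE) promoters, so endogenous transcription factor activity is measured. After 24 h compound exposure, reporter mRNA is quantified by RT-PCR with fluorescent labelling and capillary electrophoresis; bidirectional fitting versus DMSO.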

In assay [10] the target is Transcription factor E2F1 (Homo sapiens) (UniProt Q01094). Nature of the assay: ATG_E2F_CIS: Attagene CIS-FACTORIAL HepG2 Assay for human E2F Transcription Factor 1 (AID 2282935). The conditions noted are these: HepG2 Attagene cis-reporter, E2F reporter RNA transcripts; actives raise or lower the signal. The method in brief: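 First, HepG2 cells were transfected with reporter transcription units. Next, they were dosed for 24 h. Then RNA was isolated, converted to cDNA, PCR-amplified, FAM-labeled, HpaI-digested and analyzed by capillary electrophoresis.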
Sequence of Transcription factor E2F1 (Homo sapiens) (Q01094 whole entry, looked up): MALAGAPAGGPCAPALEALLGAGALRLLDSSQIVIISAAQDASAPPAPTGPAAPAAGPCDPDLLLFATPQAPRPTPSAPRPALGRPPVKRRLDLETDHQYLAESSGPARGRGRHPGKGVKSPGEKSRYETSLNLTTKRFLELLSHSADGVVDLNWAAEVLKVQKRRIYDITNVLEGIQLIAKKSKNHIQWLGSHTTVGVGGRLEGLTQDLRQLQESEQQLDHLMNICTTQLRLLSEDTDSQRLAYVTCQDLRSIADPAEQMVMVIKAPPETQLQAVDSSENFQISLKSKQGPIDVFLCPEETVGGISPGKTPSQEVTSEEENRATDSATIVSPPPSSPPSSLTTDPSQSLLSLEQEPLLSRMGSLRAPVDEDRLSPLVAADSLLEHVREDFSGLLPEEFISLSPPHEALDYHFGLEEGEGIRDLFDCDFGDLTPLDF

The nature of assay [11]: ATG_E_Box_CIS: Attagene CIS-FACTORIAL HepG2 Assay for human Enhancer Box (E-box) (AID 2282936). To be noted: HepG2 E-box cis-reporter transcription, actives raise or lower the signal. The method, boiled down: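 Endogenous transcription factor activity was sensed in human HepG2 liver cells through transfected cis-promoter reporter units. After 24 h of dosing, total RNA was reverse-transcribed and reporter cDNA resolved by capillary electrophoresis.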

Assay [12] in a line: ATG_M_61_CIS: Attagene CIS-FACTORIAL HepG2 Assay for M61 Transcription Factor (Internal Marker) (AID 2282937). To be noted: HepG2 Attagene CIS-FACTORIAL M61 internal marker reporter; actives raise or lower the signal. The method in brief:
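Human liver HepG2, transient MRTU transfection (cis promoter elements), 24 h compound. Total RNA → oligo(dT) RT → PCR → FAM label → HpaI → CE. Internal background marker; bidirectional fitting, DMSO = baseline.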

A short description of assay [13]: ATG_EGR_CIS: Attagene CIS-FACTORIAL HepG2 Assay for human Early Growth Response 1 (EGR1) (AID 2282938). To be noted: HepG2 Attagene CIS-FACTORIAL EGR reporter mRNA; actives raise or lower the signal. The method in brief:
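Transient transfection of human HepG2 with multiple cis-regulated reporter units, chemical exposure 24 h, total RNA isolated. Reverse transcription, PCR, fluorescent labelling and capillary electrophoresis quantify reporter transcripts; activity fitted bidirectionally against DMSO.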

A short description of assay [14]: ATG_M_19_CIS: Attagene CIS-FACTORIAL HepG2 Assay for M19 Transcription Factor (Internal Marker) (AID 2282939). The conditions noted are these: HepG2 Attagene CIS-FACTORIAL M19 internal marker reporter; actives raise or lower the signal. The method in brief:
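HepG2, MRTU transient transfection, 24 h dosing. Total RNA → RT-PCR → 6-FAM primer extension → HpaI digest → CE fluorescence. Bidirectional curve fit, DMSO negative control.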

Assay [15] in a line: ATG_Ets_CIS: Attagene CIS-FACTORIAL HepG2 Assay for human Erythroblast Transformation Specific (ETS) (AID 2282941). To be noted: HepG2 ETS cis-reporter transcription, actives raise or lower the signal. The method in brief:
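Endogenous transcription factor activity read as reporter mRNA via RT-PCR and capillary electrophoresis, with gain or loss fitted bidirectionally against DMSO. Human HepG2 liver cells, transiently transfected CIS reporter constructs, 24 h exposure.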

For assay [16], the target named is Hepatocyte nuclear factor 3-beta (Homo sapiens) (UniProt Q9Y261). Nature of the assay: ATG_FoxA2_CIS: Attagene CIS-FACTORIAL HepG2 Assay for human Forkhead box A2 (FOXA2) (AID 2282942). To be noted: HepG2 cis-reporter transcription factor activity, 24 h; actives raise or lower the signal. The method in brief: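 Transient MRTU transfection of HepG2 liver cells; 24 h treatment; total RNA → oligo(dT) RT → PCR → FAM primer extension → HpaI cut → CE. Bidirectional fit vs DMSO.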
Sequence of Hepatocyte nuclear factor 3-beta (Homo sapiens) (Q9Y261 whole entry, looked up): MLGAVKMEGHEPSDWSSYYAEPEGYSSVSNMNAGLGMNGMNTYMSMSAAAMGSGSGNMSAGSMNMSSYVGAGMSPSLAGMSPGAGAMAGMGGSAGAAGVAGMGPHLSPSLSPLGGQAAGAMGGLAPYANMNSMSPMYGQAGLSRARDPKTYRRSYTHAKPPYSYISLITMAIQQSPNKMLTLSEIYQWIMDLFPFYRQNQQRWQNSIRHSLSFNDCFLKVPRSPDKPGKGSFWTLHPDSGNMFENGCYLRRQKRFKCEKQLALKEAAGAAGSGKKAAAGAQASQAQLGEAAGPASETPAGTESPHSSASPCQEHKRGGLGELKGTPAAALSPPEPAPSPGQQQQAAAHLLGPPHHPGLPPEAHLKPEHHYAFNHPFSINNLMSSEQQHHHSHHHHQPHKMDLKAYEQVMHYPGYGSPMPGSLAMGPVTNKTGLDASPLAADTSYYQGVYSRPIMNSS

The nature of assay [17]: ATG_FoxO_CIS: Attagene CIS-FACTORIAL HepG2 Assay for human Forkhead box O (FoxO) (AID 2282943). The conditions noted are these: HepG2 Attagene cis-reporter, FoxO element, mRNA; actives raise or lower the signal. The method in brief: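 HepG2 cells transiently transfected with cis-promoter-driven multiple reporter transcription units; 24 h after chemical dosing, reporter mRNA quantified by RT-PCR, fluorescent primer extension, HpaI digestion and capillary electrophoresis. Bidirectional fitting versus DMSO baseline.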

Assay [18] is described as follows: ATG_GATA_CIS: Attagene CIS-FACTORIAL HepG2 Assay for human GATA Binding Protein (AID 2282944). The conditions noted are these: HepG2 GATA cis-element reporter, Attagene multiplex mRNA; actives raise or lower the signal. The method in brief: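 Cells: HepG2, transiently transfected with cis-regulated reporter transcription units. Exposure: 24 h. Detection: RT-PCR plus capillary electrophoresis of FAM-labeled fragments. Analysis: bidirectional, DMSO as baseline.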

The nature of assay [19]: ATG_GLI_CIS: Attagene CIS-FACTORIAL HepG2 Assay for human Zinc Finger Protein GLI1 (AID 2282945). The conditions noted are these: HepG2, Attagene cis-factorial reporter mRNA, GLI element; actives raise or lower the signal. The method in brief:
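HepG2 cells transiently transfected with cis-promoter multiplexed reporter units report endogenous transcription factor activity. After 24 h chemical exposure, reporter mRNA was quantified by RT-PCR, 6-FAM labelling, HpaI digestion and capillary electrophoresis, with bidirectional fitting against DMSO.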

Assay [20] concerns the target Bile acid receptor (Homo sapiens) (UniProt Q96RI1). Nature of the assay: ATG_IR1_CIS: Attagene CIS-FACTORIAL HepG2 Assay for human Nuclear Receptor Subfamily 1 Group H Member 4 (NR1H4), IR1 submotif (AID 2282946). To be noted: IR1 reporter transcription, actives raise or lower the signal. The method in brief: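 Readout: reporter transcript levels by RT-PCR with fluorescent capillary electrophoresis, from HepG2 cells transiently transfected with multiplexed cis-regulated reporters and dosed 24 h. Gain- or loss-of-signal fitted versus DMSO negative control.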

Sequence of Retinoic acid receptor alpha (Homo sapiens) (P10276 whole entry, looked up): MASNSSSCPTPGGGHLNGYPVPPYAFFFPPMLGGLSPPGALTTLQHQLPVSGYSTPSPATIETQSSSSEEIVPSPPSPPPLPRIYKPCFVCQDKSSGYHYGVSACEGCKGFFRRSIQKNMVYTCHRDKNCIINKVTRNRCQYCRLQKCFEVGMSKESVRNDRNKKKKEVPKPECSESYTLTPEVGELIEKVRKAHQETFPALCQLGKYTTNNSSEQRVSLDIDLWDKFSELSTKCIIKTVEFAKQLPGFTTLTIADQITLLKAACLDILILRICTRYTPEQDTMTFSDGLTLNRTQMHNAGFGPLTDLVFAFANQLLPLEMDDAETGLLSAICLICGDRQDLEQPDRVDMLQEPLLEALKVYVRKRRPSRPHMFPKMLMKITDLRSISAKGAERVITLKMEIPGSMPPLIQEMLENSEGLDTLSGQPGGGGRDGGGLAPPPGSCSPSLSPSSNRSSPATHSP
Sequence of Aryl hydrocarbon receptor (Homo sapiens) (P35869 whole entry, looked up): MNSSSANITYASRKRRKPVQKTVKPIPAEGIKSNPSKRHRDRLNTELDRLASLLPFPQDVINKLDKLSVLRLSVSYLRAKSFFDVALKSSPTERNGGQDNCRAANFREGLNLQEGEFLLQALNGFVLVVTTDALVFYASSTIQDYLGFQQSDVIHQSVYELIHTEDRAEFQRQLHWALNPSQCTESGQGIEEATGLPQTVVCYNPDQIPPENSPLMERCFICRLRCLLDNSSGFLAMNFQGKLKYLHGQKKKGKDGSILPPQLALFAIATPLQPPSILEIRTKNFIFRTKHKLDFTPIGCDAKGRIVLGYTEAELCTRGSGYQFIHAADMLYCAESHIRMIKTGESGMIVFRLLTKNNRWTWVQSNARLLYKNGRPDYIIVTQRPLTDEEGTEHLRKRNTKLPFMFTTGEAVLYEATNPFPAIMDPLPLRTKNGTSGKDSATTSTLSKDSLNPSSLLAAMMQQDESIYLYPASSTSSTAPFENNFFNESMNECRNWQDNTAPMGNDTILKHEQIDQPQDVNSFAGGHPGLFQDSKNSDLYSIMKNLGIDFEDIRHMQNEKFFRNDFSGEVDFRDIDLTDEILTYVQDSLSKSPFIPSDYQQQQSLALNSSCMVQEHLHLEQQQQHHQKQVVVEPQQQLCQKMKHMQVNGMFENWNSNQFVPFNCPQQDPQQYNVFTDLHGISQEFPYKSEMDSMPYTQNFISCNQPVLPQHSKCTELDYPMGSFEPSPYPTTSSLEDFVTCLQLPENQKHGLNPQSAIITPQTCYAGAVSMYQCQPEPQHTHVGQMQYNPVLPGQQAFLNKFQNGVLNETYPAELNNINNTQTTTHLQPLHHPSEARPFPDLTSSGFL
Sequence of CCAAT/enhancer-binding protein beta (Homo sapiens) (P17676 whole entry, looked up): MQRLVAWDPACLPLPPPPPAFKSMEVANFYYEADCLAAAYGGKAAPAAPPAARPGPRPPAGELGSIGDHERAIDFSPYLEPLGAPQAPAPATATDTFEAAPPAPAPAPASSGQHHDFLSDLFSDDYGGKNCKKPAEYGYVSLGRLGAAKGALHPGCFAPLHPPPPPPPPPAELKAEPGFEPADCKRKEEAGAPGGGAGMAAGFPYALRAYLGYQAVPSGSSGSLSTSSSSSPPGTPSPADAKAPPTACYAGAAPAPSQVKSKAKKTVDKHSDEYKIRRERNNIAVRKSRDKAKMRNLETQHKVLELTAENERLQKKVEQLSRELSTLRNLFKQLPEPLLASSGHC
Sequence of Bile acid receptor (Homo sapiens) (Q96RI1 whole entry, looked up): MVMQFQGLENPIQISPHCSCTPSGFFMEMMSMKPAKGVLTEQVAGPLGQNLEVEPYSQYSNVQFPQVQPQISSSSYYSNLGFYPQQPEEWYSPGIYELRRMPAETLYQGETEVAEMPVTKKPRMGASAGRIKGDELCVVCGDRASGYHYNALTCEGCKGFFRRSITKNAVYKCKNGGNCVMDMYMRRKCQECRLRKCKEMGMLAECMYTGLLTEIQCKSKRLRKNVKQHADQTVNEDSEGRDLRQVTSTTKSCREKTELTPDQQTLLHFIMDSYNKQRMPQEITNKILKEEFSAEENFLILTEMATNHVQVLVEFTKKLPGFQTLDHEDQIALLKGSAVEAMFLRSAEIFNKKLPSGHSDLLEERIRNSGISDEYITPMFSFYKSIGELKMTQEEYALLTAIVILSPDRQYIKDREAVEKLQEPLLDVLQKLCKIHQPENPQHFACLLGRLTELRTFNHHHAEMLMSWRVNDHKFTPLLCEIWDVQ

As for `COC(CC(C)CCCC(C)(C)O)OC` (centres undefined), the result in assay [1], in assay [2], in assay [3], in assay [4], in [5] and in assay [6] was inactive. The compound was called inactive in [7], in assay [8], in assay [9], in assay [10], in assay [11] and in assay [12]. Further, the compound was classed as inactive in assay [13], in [14], in [15], in assay [16], in [17] and in [18]. In assay [19], the result was inactive.

As for `CC(C)OCCO`, the outcome in assay [1], in assay [2], in assay [3], in assay [4], in assay [5] and in [6] was inactive. The result in [7], in [8], in [9], in [10], in [11] and in assay [12] was inactive. Moreover, the compound was called inactive in assay [13], in assay [14], in [15], in assay [16], in assay [17] and in [18]. Besides, in [19], the outcome was inactive.

With `CCOC(=O)CC(C)O` (centres undefined), the call in assay [1], in assay [2], in assay [3], in assay [4], in assay [5] and in [6] was inactive. In addition, the result in [7], in assay [8], in assay [9], in [10], in assay [11] and in assay [12] was inactive. Moreover, the call in assay [13], in [14], in assay [15], in assay [16], in assay [17] and in [18] was inactive. The call in assay [19] and in assay [20] was inactive.

For the compound `CC(C)Nc1nc(N)nc(Cl)n1`, the call in assay [1], in assay [2], in assay [3], in assay [4], in assay [5] and in [6] was inactive. The compound was called inactive in assay [7], in [8], in assay [9], in [10], in assay [11] and in [12]. In addition, the result in assay [13], in assay [14], in assay [15], in [16], in assay [17] and in assay [18] was inactive. Besides, the call in assay [19] was inactive.

In general, AC50 refers to the concentration at which the activity in the assay is half-maximal. For `Nc1c(Cl)cc(Cl)cc1[N+](=O)[O-]`, the call in assay [1], in assay [2], in assay [4], in assay [5], in assay [6] and in [7] was inactive. For the same compound, the call in [8], in [9], in [10], in assay [12], in assay [13] and in [14] was inactive. Also, the outcome in [15], in assay [16], in assay [17], in [18] and in [19] was inactive. The AC50 was 69.1 µM (active) in assay [3] and 92 µM (active) in assay [11].

As to `C=Cc1ccc(C)cc1`, the outcome in assay [1], in assay [2], in assay [3], in [4], in assay [5] and in assay [6] was inactive. For the same compound, the compound was called inactive in [7], in [8], in assay [9], in [10], in assay [11] and in [12]. For the same compound, the call in assay [13], in assay [14], in assay [15], in assay [16], in assay [17] and in assay [18] was inactive. Also, the call in assay [19] was inactive.

In the case of `c1ccc(CN(Cc2ccccc2)Cc2ccccc2)cc1`, the call in assay [1], in assay [2], in [3], in [5], in [6] and in assay [7] was inactive. Also, the result in assay [8], in assay [9], in [10], in assay [11], in assay [12] and in assay [13] was inactive. The result in [14], in [15], in assay [16], in assay [17] and in [18] was inactive. In addition, the values for the AC50 in assay [4] and in [19] were 18.4 µM (active) and 100 µM (active), respectively.
